# Inconclusive results are not listed. A call without a number means that no potency is given here. Values without a mark were called inactive. Activity calls are given as the source filed them. Calls follow the shape of the dose curve; as a rule, active = well fitted curve in the direction sought with a large enough effect; inconclusive = small, poorly fitted or top-dose-only effect, or another doubt; inactive = no such curve, though single readings can be large; an effect the other way counts as inactive or inconclusive.
# Legend:
# [1] = tested on: Es-2; assay: Primary qHTS to identify gynecologic anti-cancer compounds using libraries of approved drugs and bioactive compounds (AID 1345084); conditions: Gynecologic cancer cell panel viability, ATPlite luminescence, 48 h; series mostly up to 57.5 µM; also: nearly all actives have a fitted effect of over 55% in size
# Summary of the method: (§1)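 Five-point cytotoxicity, 48 h drug exposure at 37 C, 5% CO2, on cells seeded 16 h beforehand. ATP content read by ATPlite luminescence.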
# [2] = tested on: HeLa; assay: as above; conditions: Gynecologic cancer cell panel viability, ATPlite luminescence, 48 h; series mostly up to 57.5 µM
# Summary of the method: as §1
# [3] = tested on: Hek293T; assay: as above; conditions: Gynecologic cancer cell panel viability, ATPlite luminescence, 48 h, control line for the selectivity index; series mostly up to 57.5 µM
# Summary of the method: as §1
# [4] = tested on: JEG-3; assay: as above; conditions: Gynecologic cancer cell panel viability, ATPlite luminescence, 48 h; series mostly up to 57.5 µM
# Summary of the method: as §1
# [5] = tested on: OV90; assay: as above; conditions: Gynecologic cancer cell panel viability, ATPlite luminescence, 48 h; series mostly up to 57.5 µM
# Summary of the method: as §1
# [6] = tested on: PA-1; assay: as above; conditions: Gynecologic cancer cell panel viability, ATPlite luminescence, 48 h; series mostly up to 57.5 µM
# Summary of the method: as §1
# [7] = tested on: SKOV3; assay: as above; conditions: Gynecologic cancer cell panel viability, ATPlite luminescence, 48 h; series mostly up to 57.5 µM
# Summary of the method: as §1
# [8] = tested on: Tov-21-G; assay: as above; conditions: Gynecologic cancer cell panel viability, ATPlite luminescence, 48 h; series mostly up to 57.5 µM
# Summary of the method: as §1
# [9] = tested on: Tov112D; assay: as above; conditions: Gynecologic cancer cell panel viability, ATPlite luminescence, 48 h; series mostly up to 57.5 µM
# Summary of the method: as §1
# [10] = Drug repurposing screens with cells derived from glioblastoma tumor samples (AID 1345199); conditions: GBM patient neurospheres viability, ATP luminescence, 48 h; also: nearly all actives have a fitted effect of over 40% in size
# Summary of the method: (§2)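 Four patient lines of CD133+ GBM neurospheres were screened at several concentrations; hits were retested in those lines plus three slower-growing GBM lines, using 48-hour treatment and ATP-based viability.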
# [11] = tested on: astro; assay: as above; conditions: viability, ATP luminescence, 48 h; series mostly up to 45.9 µM
# Summary of the method: as §2
# [12] = at 45.9 µM (top of the series), tumour line B
# [13] = at 45.9 µM (top of the series), tumour line D
# [14] = at 46 µM (top of the series), tumour line A
# Potency is read from the fitted curve at half-maximal effect.
SMILES,Potency [1],Potency [2],Potency [3],Potency [4],Potency [5],Potency [6],Potency [7],Potency [8],Potency [9],"activity, negative = cell killing ([10]; at 91.6 µM (top of the series), tumour line B) [%]","activity, negative = cell killing ([10]; at 91.6 µM (top of the series), tumour line D) [%]",Potency ([10]; tumour line A),Potency [11],"activity, negative = cell killing [10, 12] [%]","activity, negative = cell killing [10, 13] [%]","activity, negative = cell killing [10, 14] [%]","activity, negative = cell killing ([10]; at 108 µM (top of the series), tumour line B) [%]","activity, negative = cell killing ([10]; at 108 µM (top of the series), tumour line D) [%]"
COc1cc(CC#N)cc(OC)c1OC,inactive,inactive,inactive,inactive,inactive,inactive,inactive,inactive,inactive,–,–,–,–,–,–,–,–,–
CC(CC(C(N)=O)(c1ccccc1)c1ccccc1)N(C)C (configuration not stated),inactive,inactive,inactive,inactive,inactive,inactive,inactive,inactive,inactive,–,–,–,–,–,–,–,–,–
Sc1ccccc1Cl,inactive,inactive,inactive,inactive,inactive,inactive,inactive,inactive,inactive,–,–,–,–,–,–,–,–,–
CCOC(=O)C1(c2ccccc2)CCN(CCc2ccc(N)cc2)CC1,inactive,inactive,inactive,inactive,inactive,inactive,inactive,inactive,inactive,–,–,–,–,–,–,–,–,–
ClCCCN1CCN(c2cccc(Cl)c2)CC1,inactive,inactive,inactive,inactive,inactive,inactive,inactive,inactive,inactive,–,–,–,–,–,–,–,–,–
CCN1CCCC1CNC(=O)C(O)(c1ccccc1)c1ccccc1 (configuration not stated),inactive,inactive,inactive,inactive,inactive,inactive,inactive,inactive,inactive,–,–,–,–,–,–,–,–,–
Cc1nc2ccccc2c(=O)n1-c1ccccc1Cl,inactive,inactive,inactive,inactive,inactive,inactive,inactive,inactive,inactive,-7.8,-27.3,39.8 µM (active),inactive,–,–,–,–,–
CCC(=O)C(CCN(C)C)(c1ccccc1)c1ccccc1,inactive,inactive,inactive,inactive,inactive,inactive,inactive,inactive,inactive,–,–,–,–,–,–,–,–,–
CC(Cc1ccccc1)NCc1ccccc1Cl (configuration not stated),inactive,inactive,inactive,inactive,inactive,inactive,inactive,inactive,inactive,–,–,14.1 µM (active),inactive,-13.4,-38.9,–,–,–
CCc1ccc(C2CCNCC2)cc1,inactive,inactive,inactive,inactive,inactive,inactive,inactive,inactive,inactive,–,–,–,–,–,–,–,–,–
CCOC(=O)C(c1c(O)c2ccccc2oc1=O)c1c(O)c2ccccc2oc1=O,inactive,inactive,inactive,inactive,inactive,inactive,inactive,inactive,inactive,–,–,–,–,–,–,–,–,–
Nc1ccc(Cl)cc1C(=O)c1ccccc1F,inactive,inactive,inactive,inactive,inactive,inactive,inactive,inactive,inactive,–,–,–,–,–,–,–,–,–
O=C(CCCCl)c1ccc(F)cc1,inactive,inactive,inactive,inactive,inactive,inactive,inactive,inactive,inactive,–,–,–,–,–,–,–,–,–
CC(Cc1ccccc1)NCCCCl (configuration not stated),inactive,inactive,inactive,inactive,inactive,inactive,inactive,inactive,inactive,–,–,–,–,–,–,–,–,–
C#C[C@]1(O)CC[C@H]2[C@@H]3CCC4=CC(=O)CCC4=C3C=C[C@@]21CC,inactive,inactive,inactive,inactive,inactive,inactive,inactive,inactive,inactive,–,–,10 µM (active),–,-22.9,-22,–,–,–
NCc1cccnc1,inactive,inactive,inactive,inactive,inactive,inactive,inactive,inactive,inactive,–,–,–,inactive,-7.53,-1.09,-28.1,–,–
CCC(=O)OC1(c2ccccc2)CCN(C)CC1,inactive,inactive,inactive,inactive,inactive,inactive,inactive,inactive,inactive,–,–,50.1 µM (active),inactive,–,–,–,-0.343,-13.5
CNC(C)Cc1ccccc1OC (configuration not stated),inactive,inactive,inactive,inactive,inactive,inactive,inactive,inactive,inactive,–,–,–,inactive,-11.6,-21,-24.5,–,–
CC(C)C(Br)C(=O)NC(N)=O (configuration not stated),inactive,inactive,inactive,inactive,inactive,inactive,inactive,inactive,inactive,–,–,–,inactive,-3.2,-12.7,-8.61,–,–
CC1=C2[C@H]3OC(=O)[C@@H](C)[C@@H]3CC[C@@]2(C)C=CC1=O,inactive,inactive,inactive,inactive,inactive,inactive,inactive,inactive,inactive,–,–,–,inactive,-4.49,-15.5,-23.4,–,–
C#C[C@]1(O)C=C[C@H]2[C@@H]3CCC4=CC(=O)CC[C@@H]4[C@H]3CC[C@@]21CC,inactive,12.6 µM (active),inactive,inactive,inactive,inactive,inactive,inactive,inactive,–,–,–,–,-6.47,-10.7,–,–,–

# From PubChem BioAssay (NCATS)
